Consider eight compounds from PubChem BioAssay (NCI).

The panel holds about 83,000 compounds, 20% with a hit somewhere; the sample as a whole holds those more often.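 For each line, cells grew in 96-well plates with the test compound present at a single concentration for 48 hours.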 A number with no mark means an inactive call. Active and inactive are the calls of the source. The calls were made as follows: active = growth percent below 10; inactive = the rest.

Common to all, as to test: NCI-60 one-dose screen, 48 h (100 = growth as untreated, 0 = no growth, -100 = all killed)
Test [1] relates to SK-MEL-2 melanoma. The settings on record: 10 µM unless noted.
Test [2] relates to EKVX NSCLC. The settings on record: 10 µM unless noted.
In test [3] the test system is SN12C renal. The settings on record: 10 µM unless noted.
The subject of test [4] is UO-31 renal. The settings on record: 10 µM unless noted.
Test [5] deals with TK-10 renal. To be noted: 10 µM unless noted.
The subject of test [6] is ACHN renal. To be noted: 10 µM unless noted.
For test [7], the system named is CAKI-1 renal. The settings on record: 10 µM unless noted.
Test [8] concerns A498 renal. To be noted: 10 µM unless noted.
Test [9] relates to CCRF-CEM leukemia. To be noted: 10 µM unless noted.
In test [10] the test system is MOLT-4 leukemia. To be noted: 10 µM unless noted.
Test [11] concerns SR leukemia. To be noted: 10 µM unless noted.
The test system of test [12] is RPMI-8226 leukemia. The settings on record: 10 µM unless noted.
The test system of test [13] is OVCAR-8 ovarian. To be noted: 10 µM unless noted.
The subject of test [14] is OVCAR-5 ovarian. The settings on record: 10 µM unless noted.
The subject of test [15] is OVCAR-4 ovarian. The settings on record: 10 µM.
In test [16] the test system is SK-OV-3 ovarian. The settings on record: 10 µM unless noted.
In test [17] the test system is IGROV1 ovarian. The settings on record: 10 µM unless noted.
Test [18] relates to NCI/ADR-RES ovarian. To be noted: 10 µM unless noted.
Test [19] deals with OVCAR-3 ovarian. To be noted: 10 µM unless noted.
For test [20], the system named is HS 578T breast. To be noted: 10 µM unless noted.

Take `COCc1nc2ccccc2[nH]1`: the growth in test [1] is 102%; in [2], 93.9%; in [3] it was 104%; in test [4], 87.3%; in test [5] it was 97.3%; in [6] it was 99.9%. For the same compound, the growth in test [7] is 93.4%; in test [8], 104%; in [9] it was 105%; in [10], 93%; in [11] it was 101%; in [12] it was 108%. Also, the growth in test [13] was 102%; in test [14], 99.8%; in test [15], 106%; in test [16], 101%; in test [17] it was 101%; in [18] it was 98.9%.
Take `COC(=O)c1cc2c(=O)[nH]cc3c2c(n1)CCC3`: the growth in [1] was 95.2%; in test [2], 101%; in test [3], 97.2%; in test [4], 75.4%; in test [5], 106%; in [6], 105%. Also, the growth was 97.4% in test [7]; 104% in test [8]; 103% in test [9]; 100% in test [10]; 113% in [11]; 76.2% in test [12]. Further, the growth was 105% in test [13]; 99.8% in test [14]; 103% in test [15]; 100% in [16]; 99.1% in test [19]; 109% in test [20]. Besides, in [18], the growth was 108%.
For the compound `COc1cc(C(=O)/C=C/c2c(-c3ccc(F)cc3)nc3sccn23)cc(OC)c1OC`, the growth is 10.1% in test [1]; 49.9% in test [2]; 64.6% in test [3]; 22.1% in test [4]; 36.5% in [5]; 28.3% in [6]. Further, the growth in test [7] is 15.1%; in test [8], 48.8%; in [9] it was -41.9% (active); in [10], 39.2%; in test [11], 26%; in [12], -44.2% (active). In addition, the growth in test [13] is 34.8%; in [14], 88%; in test [15], 25.7%; in [16], 47.4%; in test [19], 4.69% (active); in test [20] it was 46.1%. Also, the growth in test [18] was 10.4%.
As for `O=[N+]([O-])c1cc([N+](=O)[O-])c(C(F)(F)F)cc1NN=C(c1ccc(O)cc1)c1ccc(O)cc1`, the growth in [1] is -80.3% (active); in test [2] it was 92.7%; in [3], 79.7%; in test [4], -79.4% (active); in [5], 123%; in test [6], 12.8%. The growth in [7] is 98%; in test [8], 103%; in [9], 112%; in test [10], 107%; in test [11], 66.1%; in test [12], 76.4%. The growth in [13] is -49.9% (active); in [14], -6.51% (active); in test [15] it was 81.3%; in test [16], -23.1% (active); in test [19], 96.3%; in [20] it was 108%. For the same compound, in [18], the growth is -19.9% (active).
Take `COc1cc2c(c(OC)c1OC)-c1ccc(NNC(N)=S)c(=O)cc1[C@@H](NC(C)=O)CC2`: the growth in [1] is -8.39% (active); in test [2] it was 51.2%; in test [3], 35.9%; in test [4], 50.8%; in test [5] it was 58.7%; in test [6], 46.3%. For the same compound, the growth in test [7] was 37.5%; in test [8] it was 46.6%; in [9] it was 20.8%; in test [10], 23.1%; in test [11] it was 13.2%; in test [12] it was -11.9% (active). Further, the growth is 6.26% (active) in test [13]; 31.5% in test [14]; 23.1% in test [15]; 7.84% (active) in test [16]; -56.8% (active) in test [19]; 52.1% in test [20]. The growth in [18] is 87.4%.
In the case of `NC(=O)c1c(NC(=O)COC(=O)Cc2ccccc2F)sc2c1CCC2`, the growth in [1] was 99.9%; in [2], 101%; in test [3], 109%; in [4], 72.6%; in [5], 124%; in test [6], 109%. Further, the growth in test [7] was 99%; in test [8] it was 117%; in test [9] it was 108%; in [10], 86.6%; in test [11], 125%; in [12], 130%. Besides, the growth in test [13] is 39.4%; in test [14], 111%; in test [15] it was 114%; in test [16], 104%; in test [19], 112%; in test [20], 109%. Further, in test [18], the growth was 110%.
For `Ic1ccc2[nH]cc(SSc3c[nH]c4ccc(I)cc34)c2c1`, the growth in test [1] was 74%; in test [2] it was 23.5%; in test [3], 42.1%; in [4] it was 36.6%; in test [5], -13.3% (active); in test [6] it was 16.5%. Besides, the growth in test [7] was -6.92% (active); in test [8], 40.7%; in test [9], 8.16% (active); in test [10], 13.2%; in test [11], 13.8%; in test [12], 3.93% (active). The growth in [13] was 32.6%; in test [14], 42.7%; in test [15] it was 25.3%; in test [16], -20.1% (active); in [19], -9.35% (active); in test [20], 65.7%. For the same compound, the growth in [18] is 7.06% (active).
As for `COc1ccc(-c2nc3ccccn3c2/C=C/C(=O)c2cc(OC)c(OC)c(OC)c2)cc1OC`, the growth in [1] is -28.5% (active); in test [2] it was 28.5%; in test [3], 31%; in test [4], 17%; in [5], 43%; in test [6], 19.9%. Moreover, the growth is 8.16% (active) in test [7]; -14.1% (active) in [8]; 16.4% in [9]; 25.5% in [10]; 27% in [11]; -26% (active) in test [12]. The growth in [13] is 14.1%; in test [14] it was 24.5%; in [15], 17.8%; in test [16], 6.61% (active); in test [19], 9.08% (active); in test [20] it was 6.05% (active). In test [18], the growth was -4.39% (active).
